What was measured:
Assay in all cases: DAPPL (digital affinity profiling via proximity ligation, sequencing); 10 mM Tris-HCl pH 7.5, 50 mM NaCl, 1 mM DTT, 4% glycerol, room temperature, 30 min; GST-TFs on glutathione beads, 16-mer random dsDNA library, 0.1% formaldehyde crosslink after washing; high values mean tight binding
Settings in all cases: protein: recombinant; tags: N-terminal GST; dsDNA, one strand shown
[1] = target: T1, FLI1 (Homo sapiens, UniProt Q01543 1-452)
T1 sequence: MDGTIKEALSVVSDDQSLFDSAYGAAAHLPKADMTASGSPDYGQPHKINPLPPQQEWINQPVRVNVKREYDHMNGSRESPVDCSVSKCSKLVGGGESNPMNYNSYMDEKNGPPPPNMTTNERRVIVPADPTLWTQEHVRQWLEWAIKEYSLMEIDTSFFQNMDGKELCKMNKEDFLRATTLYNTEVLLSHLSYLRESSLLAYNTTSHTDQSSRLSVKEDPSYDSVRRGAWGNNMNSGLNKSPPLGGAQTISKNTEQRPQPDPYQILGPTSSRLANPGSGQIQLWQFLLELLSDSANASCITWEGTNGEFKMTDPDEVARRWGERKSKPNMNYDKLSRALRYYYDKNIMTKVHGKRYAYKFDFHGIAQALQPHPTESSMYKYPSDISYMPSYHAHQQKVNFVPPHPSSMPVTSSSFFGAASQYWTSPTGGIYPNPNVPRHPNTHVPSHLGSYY
Outline: (§1)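 Binding signal is defined as a hexamer's read frequency for one factor over its frequency for the tag-only sample. To obtain reads, GST-fused human transcription factors were expressed in yeast, captured on glutathione beads, barcoded with DNA and pooled with that sample. Pools met 200 nmole of a 16-mer random double-stranded DNA library in Tris/NaCl/DTT/glycerol buffer for 30 min at room temperature before washing, 0.1% formaldehyde crosslinking, proximity ligation (BsaI/T4 ligase, 1 h, 37 °C), PCR and Illumina NextSeq500 sequencing.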

[2] = target: T2, ELK1 (Homo sapiens, UniProt P19419 1-428)
T2 sequence: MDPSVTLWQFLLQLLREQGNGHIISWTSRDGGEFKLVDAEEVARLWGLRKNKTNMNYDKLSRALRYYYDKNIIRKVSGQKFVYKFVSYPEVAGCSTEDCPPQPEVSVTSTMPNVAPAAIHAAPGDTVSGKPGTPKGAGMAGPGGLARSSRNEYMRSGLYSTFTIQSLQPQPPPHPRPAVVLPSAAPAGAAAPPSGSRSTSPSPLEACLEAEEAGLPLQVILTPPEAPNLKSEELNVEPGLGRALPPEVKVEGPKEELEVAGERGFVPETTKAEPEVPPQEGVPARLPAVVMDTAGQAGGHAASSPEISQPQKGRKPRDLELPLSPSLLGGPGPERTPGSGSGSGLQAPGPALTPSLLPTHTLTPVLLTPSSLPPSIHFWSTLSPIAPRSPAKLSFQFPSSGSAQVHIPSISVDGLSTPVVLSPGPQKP
Outline: as §1

[3] = target: T3, ERG (Homo sapiens, UniProt P11308 1-479)
T3 sequence: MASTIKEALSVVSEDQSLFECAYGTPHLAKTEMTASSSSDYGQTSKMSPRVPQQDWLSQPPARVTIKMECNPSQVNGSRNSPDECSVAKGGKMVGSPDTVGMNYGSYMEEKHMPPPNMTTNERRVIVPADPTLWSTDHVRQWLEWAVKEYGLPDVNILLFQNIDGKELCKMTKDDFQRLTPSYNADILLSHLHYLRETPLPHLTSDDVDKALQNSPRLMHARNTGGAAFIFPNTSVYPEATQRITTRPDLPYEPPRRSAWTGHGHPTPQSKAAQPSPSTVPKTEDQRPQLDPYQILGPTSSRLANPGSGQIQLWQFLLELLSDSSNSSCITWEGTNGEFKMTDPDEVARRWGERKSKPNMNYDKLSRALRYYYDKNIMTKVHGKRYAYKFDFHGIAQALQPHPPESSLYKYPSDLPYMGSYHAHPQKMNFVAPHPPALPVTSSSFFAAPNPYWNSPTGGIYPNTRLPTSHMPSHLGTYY
Outline: as §1

[4] = target: ELF1 (Homo sapiens, UniProt P32519 1-619)
Chain of ELF1 (P32519 whole entry): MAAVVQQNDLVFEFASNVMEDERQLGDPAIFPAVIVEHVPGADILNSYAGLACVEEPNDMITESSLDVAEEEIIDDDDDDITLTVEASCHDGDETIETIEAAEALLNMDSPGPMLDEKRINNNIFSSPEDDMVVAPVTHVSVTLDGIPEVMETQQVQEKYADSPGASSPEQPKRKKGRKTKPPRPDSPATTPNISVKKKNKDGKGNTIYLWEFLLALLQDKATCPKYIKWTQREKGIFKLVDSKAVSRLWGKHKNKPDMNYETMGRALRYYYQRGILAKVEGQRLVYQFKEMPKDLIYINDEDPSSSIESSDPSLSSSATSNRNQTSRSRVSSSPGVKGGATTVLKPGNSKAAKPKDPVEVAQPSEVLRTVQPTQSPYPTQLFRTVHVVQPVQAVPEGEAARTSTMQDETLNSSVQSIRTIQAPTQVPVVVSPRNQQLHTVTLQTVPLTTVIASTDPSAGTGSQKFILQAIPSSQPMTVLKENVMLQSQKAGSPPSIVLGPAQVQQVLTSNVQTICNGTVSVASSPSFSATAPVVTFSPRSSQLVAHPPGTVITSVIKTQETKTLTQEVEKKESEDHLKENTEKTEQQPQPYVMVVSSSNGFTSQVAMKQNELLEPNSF
Outline: as §1

[5] = target: T4, EHF (Homo sapiens, UniProt Q9NZC4 1-300)
T4 sequence: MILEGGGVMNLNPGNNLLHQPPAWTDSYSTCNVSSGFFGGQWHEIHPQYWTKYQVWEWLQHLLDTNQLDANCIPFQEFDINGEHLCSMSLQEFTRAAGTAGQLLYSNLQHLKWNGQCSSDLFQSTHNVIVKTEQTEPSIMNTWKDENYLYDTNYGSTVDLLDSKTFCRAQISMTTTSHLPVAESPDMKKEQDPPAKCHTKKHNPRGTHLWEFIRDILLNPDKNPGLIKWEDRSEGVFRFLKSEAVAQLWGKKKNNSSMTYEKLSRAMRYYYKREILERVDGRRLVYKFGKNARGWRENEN
Outline: as §1

[6] = target: SPIB (Homo sapiens, UniProt Q01892 1-262)
Chain of SPIB (Q01892 whole entry): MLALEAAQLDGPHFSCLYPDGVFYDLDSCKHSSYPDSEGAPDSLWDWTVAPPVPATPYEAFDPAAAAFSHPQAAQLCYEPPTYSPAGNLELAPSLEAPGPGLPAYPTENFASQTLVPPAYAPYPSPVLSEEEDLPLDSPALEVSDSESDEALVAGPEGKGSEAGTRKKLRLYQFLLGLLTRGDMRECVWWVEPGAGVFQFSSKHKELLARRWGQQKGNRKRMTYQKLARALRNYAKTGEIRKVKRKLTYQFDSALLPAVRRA
Outline: as §1

[7] = target: T5, ELK3 (Homo sapiens, UniProt P41970 1-407)
T5 sequence: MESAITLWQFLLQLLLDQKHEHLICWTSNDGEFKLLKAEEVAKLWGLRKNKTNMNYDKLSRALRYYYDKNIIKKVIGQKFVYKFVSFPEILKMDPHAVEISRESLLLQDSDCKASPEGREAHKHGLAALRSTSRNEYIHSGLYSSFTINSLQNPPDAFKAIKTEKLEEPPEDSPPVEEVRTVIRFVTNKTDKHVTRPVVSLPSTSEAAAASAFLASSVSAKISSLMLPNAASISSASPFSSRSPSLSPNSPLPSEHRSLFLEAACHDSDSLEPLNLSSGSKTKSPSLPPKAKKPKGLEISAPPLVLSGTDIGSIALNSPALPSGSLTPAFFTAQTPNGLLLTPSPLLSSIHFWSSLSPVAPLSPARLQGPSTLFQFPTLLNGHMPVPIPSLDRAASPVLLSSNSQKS
Outline: as §1

[8] = target: T6, FEV (Homo sapiens, UniProt Q99581 1-238)
T6 sequence: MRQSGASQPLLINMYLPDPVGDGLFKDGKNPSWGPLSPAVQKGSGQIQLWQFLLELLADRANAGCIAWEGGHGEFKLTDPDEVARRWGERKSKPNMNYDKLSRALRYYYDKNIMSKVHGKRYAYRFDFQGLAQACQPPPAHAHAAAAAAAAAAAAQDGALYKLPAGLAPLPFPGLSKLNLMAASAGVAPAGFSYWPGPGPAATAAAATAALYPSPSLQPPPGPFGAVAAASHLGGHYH
Outline: as §1

[9] = target: ETV5 (Homo sapiens, UniProt P41161 1-510)
Chain of ETV5 (P41161 whole entry): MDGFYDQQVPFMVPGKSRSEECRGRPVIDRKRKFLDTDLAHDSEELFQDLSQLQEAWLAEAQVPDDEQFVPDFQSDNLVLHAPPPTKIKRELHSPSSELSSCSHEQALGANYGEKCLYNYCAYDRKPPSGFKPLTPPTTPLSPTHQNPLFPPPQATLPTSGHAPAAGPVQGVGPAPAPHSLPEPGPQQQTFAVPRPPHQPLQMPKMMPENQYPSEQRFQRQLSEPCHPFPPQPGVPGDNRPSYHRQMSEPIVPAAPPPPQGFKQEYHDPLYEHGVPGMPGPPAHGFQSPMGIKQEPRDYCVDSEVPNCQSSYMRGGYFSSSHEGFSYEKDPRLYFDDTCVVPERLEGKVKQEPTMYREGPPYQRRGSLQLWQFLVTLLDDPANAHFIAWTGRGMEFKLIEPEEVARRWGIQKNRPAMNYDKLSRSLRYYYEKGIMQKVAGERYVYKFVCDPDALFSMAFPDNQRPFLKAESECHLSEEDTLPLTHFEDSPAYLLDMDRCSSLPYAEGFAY
Outline: as §1

[10] = target: T7, SPIC (Homo sapiens, UniProt Q8N5J4 1-248)
T7 sequence: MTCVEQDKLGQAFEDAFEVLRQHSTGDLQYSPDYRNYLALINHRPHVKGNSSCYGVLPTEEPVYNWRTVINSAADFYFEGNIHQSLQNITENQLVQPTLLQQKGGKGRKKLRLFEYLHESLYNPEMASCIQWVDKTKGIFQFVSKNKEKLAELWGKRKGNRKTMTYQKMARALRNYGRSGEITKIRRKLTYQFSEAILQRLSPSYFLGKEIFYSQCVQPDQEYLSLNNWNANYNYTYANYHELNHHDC
Outline: as §1

[11] = target: ELF4 (Homo sapiens, UniProt Q99607 1-663)
Chain of ELF4 (Q99607 whole entry): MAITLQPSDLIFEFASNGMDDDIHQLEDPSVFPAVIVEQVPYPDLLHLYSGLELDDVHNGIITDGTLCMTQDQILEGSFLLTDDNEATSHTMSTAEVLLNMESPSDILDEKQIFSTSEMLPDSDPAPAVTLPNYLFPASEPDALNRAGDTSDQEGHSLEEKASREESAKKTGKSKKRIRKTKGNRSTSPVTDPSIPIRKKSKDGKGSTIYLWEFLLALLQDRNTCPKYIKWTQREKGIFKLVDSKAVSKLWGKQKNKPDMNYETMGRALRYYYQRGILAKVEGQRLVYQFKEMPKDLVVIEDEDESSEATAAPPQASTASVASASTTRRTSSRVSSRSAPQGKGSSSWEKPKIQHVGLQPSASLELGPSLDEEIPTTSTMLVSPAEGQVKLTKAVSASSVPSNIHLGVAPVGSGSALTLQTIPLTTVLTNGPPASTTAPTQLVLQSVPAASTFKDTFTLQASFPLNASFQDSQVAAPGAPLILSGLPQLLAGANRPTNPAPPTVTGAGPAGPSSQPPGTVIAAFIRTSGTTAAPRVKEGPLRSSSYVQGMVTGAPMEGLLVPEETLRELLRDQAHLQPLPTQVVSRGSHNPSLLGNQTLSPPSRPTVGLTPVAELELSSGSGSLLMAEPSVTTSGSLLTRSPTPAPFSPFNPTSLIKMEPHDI
Outline: as §1

[12] = target: ETV1 (Homo sapiens, UniProt P50549 1-477)
Chain of ETV1 (P50549 whole entry): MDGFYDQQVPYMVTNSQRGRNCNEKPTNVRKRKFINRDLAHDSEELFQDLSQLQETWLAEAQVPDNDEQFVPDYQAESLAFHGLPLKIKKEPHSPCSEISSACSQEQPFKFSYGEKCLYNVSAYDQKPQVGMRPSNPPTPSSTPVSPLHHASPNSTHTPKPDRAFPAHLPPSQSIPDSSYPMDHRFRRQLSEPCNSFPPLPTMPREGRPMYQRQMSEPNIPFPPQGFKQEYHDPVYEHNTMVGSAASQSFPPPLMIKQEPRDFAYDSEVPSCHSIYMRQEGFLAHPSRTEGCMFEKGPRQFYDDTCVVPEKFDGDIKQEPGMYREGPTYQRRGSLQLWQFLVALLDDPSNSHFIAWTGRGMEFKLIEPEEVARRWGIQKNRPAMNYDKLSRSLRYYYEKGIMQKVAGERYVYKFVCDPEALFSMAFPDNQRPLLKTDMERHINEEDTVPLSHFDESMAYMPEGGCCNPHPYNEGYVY
Outline: as §1

[13] = target: T8, ETS2 (Homo sapiens, UniProt P15036 1-469)
T8 sequence: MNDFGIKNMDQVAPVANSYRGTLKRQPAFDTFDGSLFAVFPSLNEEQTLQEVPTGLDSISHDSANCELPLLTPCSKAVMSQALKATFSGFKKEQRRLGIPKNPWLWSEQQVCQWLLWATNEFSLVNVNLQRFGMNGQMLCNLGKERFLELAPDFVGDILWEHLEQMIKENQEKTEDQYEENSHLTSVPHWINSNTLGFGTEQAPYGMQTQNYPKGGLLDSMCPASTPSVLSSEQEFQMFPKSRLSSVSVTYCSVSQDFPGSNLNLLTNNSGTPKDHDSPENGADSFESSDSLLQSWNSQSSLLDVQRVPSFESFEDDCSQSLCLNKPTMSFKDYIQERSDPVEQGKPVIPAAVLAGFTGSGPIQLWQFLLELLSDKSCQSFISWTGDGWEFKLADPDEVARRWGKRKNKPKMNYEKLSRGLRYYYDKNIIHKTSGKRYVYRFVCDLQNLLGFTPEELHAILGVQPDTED
Outline: as §1

[14] = target: T9, SPDEF (Homo sapiens, UniProt O95238 1-335)
T9 sequence: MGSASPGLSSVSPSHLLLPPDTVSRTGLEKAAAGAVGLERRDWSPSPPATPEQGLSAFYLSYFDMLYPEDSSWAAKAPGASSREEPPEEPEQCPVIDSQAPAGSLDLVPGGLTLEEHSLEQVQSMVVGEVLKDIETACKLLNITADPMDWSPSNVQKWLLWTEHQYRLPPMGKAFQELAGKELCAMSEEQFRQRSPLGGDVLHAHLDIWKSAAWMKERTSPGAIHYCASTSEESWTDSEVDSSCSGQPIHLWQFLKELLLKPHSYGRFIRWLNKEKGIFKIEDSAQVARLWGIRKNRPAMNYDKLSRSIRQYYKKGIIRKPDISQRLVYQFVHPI
Outline: as §1

[15] = target: T10, ETV3 (Homo sapiens, UniProt P41162-2 1-143)
T10 sequence: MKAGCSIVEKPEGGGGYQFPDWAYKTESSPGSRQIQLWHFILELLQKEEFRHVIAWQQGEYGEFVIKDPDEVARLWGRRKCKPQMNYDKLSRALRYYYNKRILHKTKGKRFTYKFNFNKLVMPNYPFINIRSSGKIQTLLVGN
Outline: as §1

[16] = target: ETV6 (Homo sapiens, UniProt P41212 1-452)
Chain of ETV6 (P41212 whole entry): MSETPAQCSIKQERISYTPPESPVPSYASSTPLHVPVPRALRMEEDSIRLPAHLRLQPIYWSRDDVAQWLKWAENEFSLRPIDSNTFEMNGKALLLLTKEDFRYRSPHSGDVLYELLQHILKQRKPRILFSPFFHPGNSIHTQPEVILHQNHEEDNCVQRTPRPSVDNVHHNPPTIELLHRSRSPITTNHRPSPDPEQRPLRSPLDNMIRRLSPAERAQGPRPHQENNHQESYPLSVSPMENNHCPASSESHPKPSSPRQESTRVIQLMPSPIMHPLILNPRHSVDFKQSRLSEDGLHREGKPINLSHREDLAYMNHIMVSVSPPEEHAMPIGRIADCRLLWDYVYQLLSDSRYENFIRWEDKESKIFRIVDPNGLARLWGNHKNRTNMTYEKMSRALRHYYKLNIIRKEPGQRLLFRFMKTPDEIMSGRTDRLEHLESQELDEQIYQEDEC
Outline: as §1

[17] = target: SPI1 (Homo sapiens, UniProt P17947 1-270)
Outline: as §1

TGCCGG
binding signal [1]: 1.11 fold enrichment (6-mer frequency, TF over GST control) | binding signal [2]: 1.09 fold enrichment (6-mer frequency, TF over GST control) | binding signal [3]: 1.13 fold enrichment (6-mer frequency, TF over GST control) | binding signal [4]: 1.02 fold enrichment (6-mer frequency, TF over GST control) | binding signal [5]: 1.03 fold enrichment (6-mer frequency, TF over GST control) | binding signal [6]: 1.02 fold enrichment (6-mer frequency, TF over GST control) | binding signal [7]: 1.02 fold enrichment (6-mer frequency, TF over GST control) | binding signal [8]: 1.26 fold enrichment (6-mer frequency, TF over GST control) | binding signal [9]: 1.04 fold enrichment (6-mer frequency, TF over GST control) | binding signal [10]: 1.09 fold enrichment (6-mer frequency, TF over GST control) | binding signal [11]: 1.04 fold enrichment (6-mer frequency, TF over GST control) | binding signal [12]: 1.11 fold enrichment (6-mer frequency, TF over GST control) | binding signal [13]: 1 fold enrichment (6-mer frequency, TF over GST control) | binding signal [14]: 1.21 fold enrichment (6-mer frequency, TF over GST control) | binding signal [15]: 1.21 fold enrichment (6-mer frequency, TF over GST control) | binding signal [16]: 1.13 fold enrichment (6-mer frequency, TF over GST control)

ACGGTT
binding signal [1]: 1.07 fold enrichment (6-mer frequency, TF over GST control) | binding signal [2]: 1.02 fold enrichment (6-mer frequency, TF over GST control) | binding signal [4]: 1.03 fold enrichment (6-mer frequency, TF over GST control) | binding signal [5]: 1.04 fold enrichment (6-mer frequency, TF over GST control) | binding signal [17]: 1.02 fold enrichment (6-mer frequency, TF over GST control) | binding signal [6]: 1.02 fold enrichment (6-mer frequency, TF over GST control) | binding signal [9]: 1 fold enrichment (6-mer frequency, TF over GST control) | binding signal [10]: 1.04 fold enrichment (6-mer frequency, TF over GST control) | binding signal [12]: 1.08 fold enrichment (6-mer frequency, TF over GST control) | binding signal [14]: 1.04 fold enrichment (6-mer frequency, TF over GST control) | binding signal [16]: 1.01 fold enrichment (6-mer frequency, TF over GST control)
